Data as given in PubChem BioAssay AID1159580 (chemical genetic matrix, 2015).
Values joined by “and” are separate entries in the source; they are usually repeats but may differ in a detail not shown here. Identical values can stand only once. Among all 5,500 compounds or so, about 2,000 (36%) were called active. Roughly 18% stayed inconclusive and do not appear here. Rule as the data show it: active = normalized growth mostly below about 0.91 (no sharp cut-off); inconclusive = no clear call, values can overlap the other calls; inactive = mostly above about 0.92. The list shows a part of the results.

Experiment: chemical genetic growth profiling, strain panel (AID 1159580);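 also: tested at 20 µM; growth read once vehicle control cultures reached saturation at 30 °C; 1 = growth at the plate median or of vehicle wells; lower values mean less growth of the strain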
Conditions: S. cerevisiae deletion strains, growth OD

Measured: normalized growth

C1CCc2nnnn2CC1
inactive: locus YAL013W, strain DEP1, hits give low values 1.01 | locus YAL021C, strain ccr4, hits give low values 1.01 | locus YAL026C, strain drs2, hits give low values 1.01 | locus YAL030W, strain snc1, hits give low values 1 | locus YAL040C, strain CLN3, hits give low values 0.98 | locus YBL061C, strain skt5, hits give low values 1.01 | locus YBR009C, strain hhf1, hits give low values 1.01 | locus YBR021W, strain FUR4, hits give low values 1.01 | locus YBR023C, strain chs3, hits give low values 1.01 | locus YBR171W, strain sec66, hits give low values 1.01 | locus YBR229C, strain ROT2, hits give low values 1.01 | locus YBR231C, strain swc5, hits give low values 1 | locus YBR279W, strain paf1, hits give low values 1.01 | locus YCL011C, strain gbp2, hits give low values 1 | locus YCL016C, strain dcc1, hits give low values 1 | locus YCL029C, strain bik1, hits give low values 1.03 | locus YCL061C, strain MRC1 (second series), hits give low values 1 | locus YCL061C, strain MRC1, hits give low values 0.998 | locus YCL069W, strain vba3, hits give low values 1 | locus YCR088W, strain abp1, hits give low values 1.02 | locus YDL005C, strain med2, hits give low values 0.999 | locus YDL035C, strain GPR1, hits give low values 1.01 | locus YDL040C, strain nat1, hits give low values 1 | locus YDL074C, strain BRE1, hits give low values 1.03 | locus YDL101C, strain DUN1, hits give low values 1.03 | locus YDL134C, strain PPH21, hits give low values 1.01 | locus YDL185W, strain tfp1, hits give low values 1.01 | locus YDL192W, strain arf1, hits give low values 1.01 | locus YDR001C, strain nth1, hits give low values 1.01 | locus YDR069C, strain doa4, hits give low values 1.01 | locus YDR101C, strain arx1, hits give low values 1.01 | locus YDR137W, strain rgp1, hits give low values 1.02 | locus YDR150W, strain NUM1, hits give low values 1.01 and 1 | locus YDR159W, strain sac3, hits give low values 1 | locus YDR162C, strain NBP2, hits give low values 0.994 | locus YDR195W, strain ref2 0.985 | locus YDR297W, strain sur2, hits give low values 1.02 | locus YDR318W, strain mcm21, hits give low values 1.02 | locus YDR334W, strain swr1, hits give low values 1.01 | locus YDR335W, strain msn5, hits give low values 1.01 | locus YDR363W, strain ESC2, hits give low values 1.01 | locus YDR388W, hits give low values 1 | locus YDR392W, strain spt3, hits give low values 1.03 | locus YDR502C, strain sam2, hits give low values 1 | locus YEL003W, strain gim4, hits give low values 1.01 | locus YEL037C, strain rad23, hits give low values 1 | locus YEL061C, strain CIN8 (second series), hits give low values 1.01 | locus YEL061C, strain CIN8, hits give low values 1.01 | locus YER002W, strain NOP16, hits give low values 1.01 | locus YER015W, strain faa2, hits give low values 1 | locus YER016W, strain bim1, hits give low values 1.01 | locus YER110C, hits give low values 1.02 | locus YER111C, strain swi4, hits give low values 1 | locus YER155C, strain BEM2 (second series), hits give low values 1.02 | locus YER155C, strain BEM2, hits give low values 1 | locus YER167W, strain BCK2, hits give low values 1 | locus YFR010W, strain ubp6, hits give low values 1.01 | locus YGL078C, strain dbp3, hits give low values 1 | locus YGL086W, strain mad1, hits give low values 0.99 | locus YGL173C, strain kem1, hits give low values 1.02 | locus YGL227W, strain vid30, hits give low values 1 | locus YGL240W, strain doc1, hits give low values 1.01 | locus YGL248W, strain PDE1, hits give low values 1.01 | locus YGL253W, strain hxk2, hits give low values 1 | locus YGR078C, strain PAC10, hits give low values 1 and 1.03 | locus YGR135W, strain pre9, hits give low values 1.03 | locus YGR229C, strain SMI1, hits give low values 0.969 and 1.01 | locus YGR252W, strain gcn5, hits give low values 0.941 | locus YHR013C, strain ard1, hits give low values 1.02 | locus YHR027C, strain rpn1, hits give low values 1.01 | locus YHR030C, strain SLT2, hits give low values 1.01 and 0.966 | locus YHR079C, strain IRE1 (second series), hits give low values 1.02 | locus YHR079C, strain IRE1, hits give low values 0.964 | locus YHR094C, strain hxt1, hits give low values 1.01 | locus YHR129C, strain ARP1, hits give low values 1.02 | locus YHR142W, strain chs7, hits give low values 1.01 | locus YHR200W, strain rpn10, hits give low values 1.01 | locus YIL066C, strain RNR3, hits give low values 1.02 | locus YIL073C, strain SPO22, hits give low values 1.01 | locus YIL125W, strain kgd1, hits give low values 1 | locus YIR030C, strain dcg1, hits give low values 1.01 | locus YJL092W, strain hpr5, hits give low values 1 | locus YJL095W, strain BCK1 (second series), hits give low values 1 | locus YJL095W, strain BCK1, hits give low values 1.02 and 0.967 | locus YJL115W, strain asf1, hits give low values 0.993 | locus YJL129C, strain trk1, hits give low values 1.01 | locus YJL134W, strain LCB3, hits give low values 1.01 | locus YJL154C, strain vps35, hits give low values 1 | locus YJL164C, strain tpk1, hits give low values 1 | locus YJL166W, strain qcr8, hits give low values 1.01 | locus YJL168C, strain set2, hits give low values 1.01 | locus YJL187C, strain SWE1 (second series), hits give low values 1.04 | locus YJL187C, strain SWE1, hits give low values 1.02 | locus YJR043C, strain POL32, hits give low values 1.01 | locus YJR066W, strain TOR1, hits give low values 0.921
